In all, about 33,000 sequences were measured (“normalized occupancy”: median about 0.075, highest 2% from about 0.095 on). Shown is part of a subset that was picked to be rich in the highest values.

MaxL homodimer, sequence (P61244 whole entry): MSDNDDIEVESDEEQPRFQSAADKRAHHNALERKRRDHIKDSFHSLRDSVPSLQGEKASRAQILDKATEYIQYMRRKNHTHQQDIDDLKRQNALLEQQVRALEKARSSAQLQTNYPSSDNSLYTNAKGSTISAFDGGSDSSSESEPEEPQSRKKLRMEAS

This assay addresses MaxL homodimer (Homo sapiens, UniProt P61244 1-160). Kind of assay: universal protein-binding microarray (PBM); PBS-based mixture, 10 nM His-tagged protein dimer, 2% milk, 200 ng/uL BSA, 50 ng/uL salmon testes DNA, 0.02% TX-100; detection with Alexa 488 anti-His antibody;; high values mean tight binding. The following applies: protein: recombinant; tags: C-terminal His-tag (pET21a); chain copies: 2; dsDNA, one strand shown. The essentials:
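His-tagged protein dimer at 10 nM was incubated on Agilent 4 x 44 K arrays with the 'all 10-mer' universal design. Bound protein was tagged with 10 ng/μL fluorophore-conjugated anti-His antibody, and arrays were scanned on a GenePix 4400A. Binding occupancy for each 8-mer is its fluorescence intensity normalised to the highest-ranked 8-mer's intensity.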
In the case of ACGCCGCG, the binding signal was determined as 0.0773 normalized occupancy.
With TCACGTAA the figure was 0.086 normalized occupancy.
With AACGTGCT the figure was 0.115 normalized occupancy; with ATCATATA, 0.0893 normalized occupancy; with ACGTGTAT, 0.117 normalized occupancy.
For TATGCCGA, the binding signal is 0.0757 normalized occupancy.
The same measure for TAGTTAAA: 0.0739 normalized occupancy; for CCCCCGCG: 0.0757 normalized occupancy; for AACGTTAC: 0.0772 normalized occupancy.
The same measure for CATATGCC: 0.095 normalized occupancy; for CATTTGTA: 0.0834 normalized occupancy; for CACGAGGC: 0.134 normalized occupancy.
Take CACATGAA: the binding signal turned out to be 0.104 normalized occupancy.
The same measure for CCTTCCCA: 0.0748 normalized occupancy; for AAGGTGGA: 0.0747 normalized occupancy.
In the case of ACATGATA, the binding signal stood at 0.0928 normalized occupancy.
With ACGTGTCA the figure was 0.0923 normalized occupancy; with ATGTCAAT, 0.0778 normalized occupancy; with AGACATGA, 0.0878 normalized occupancy.
The same measure for AGTGTATC: 0.0882 normalized occupancy; for GATGACAA: 0.0764 normalized occupancy; for CCGTACAC: 0.0886 normalized occupancy.
The same measure for CAACGTAC: 0.0758 normalized occupancy; for CTAGCACA: 0.0827 normalized occupancy.
On to CTGCATGC, for which the binding signal amounted to 0.1 normalized occupancy.
With GTTCTCTA, the binding signal was 0.0731 normalized occupancy.
The same measure for AATGTTCC: 0.0722 normalized occupancy.
Regarding AGGTCTCA, the binding signal was 0.074 normalized occupancy.
The same measure for ACGCATAC: 0.0842 normalized occupancy.
As to CAGAGACA, the binding signal was found to be 0.0742 normalized occupancy.
With AAAGCACT the figure was 0.0757 normalized occupancy; with GATTGCAC, 0.0761 normalized occupancy; with ACGAGACA, 0.0856 normalized occupancy.
The same measure for ATGTTTGG: 0.0806 normalized occupancy; for GGCATTAC: 0.0758 normalized occupancy; for ATATGCGA: 0.0834 normalized occupancy.
The same measure for ATCGTCGA: 0.0747 normalized occupancy; for ATGCGTCC: 0.0782 normalized occupancy; for ACATGTGC: 0.197 normalized occupancy.
As to CATGTTGA, the binding signal is 0.0943 normalized occupancy.
For CTACCCGA, the binding signal was 0.0741 normalized occupancy.
For GGTCCCGA, the binding signal came to 0.0733 normalized occupancy.
With CTCCACCA the figure was 0.075 normalized occupancy; with TATGCTGA, 0.0773 normalized occupancy; with CCGTGCCA, 0.0772 normalized occupancy.
As for CACGTAAG, the binding signal stood at 0.0796 normalized occupancy.
With CAGCACGA the figure was 0.0909 normalized occupancy.
Regarding AATGCATG, the binding signal was 0.1 normalized occupancy.
The same measure for TCATGCGA: 0.0877 normalized occupancy; for CATGACGG: 0.0797 normalized occupancy.
As to ACTTGTGC, the binding signal amounted to 0.0751 normalized occupancy.
Regarding CAAAATTG, the binding signal was found to be 0.0748 normalized occupancy.
Turning to ACATGCAG, the binding signal was determined as 0.097 normalized occupancy.
With CATGCCGC the figure was 0.105 normalized occupancy; with CCGCGCGC, 0.0828 normalized occupancy; with CCTATGCG, 0.0749 normalized occupancy.
In the case of AGTGATGG, the binding signal is 0.0766 normalized occupancy.
In the case of ACATGGTC, the binding signal was determined as 0.104 normalized occupancy.
The same measure for CCCACGAA: 0.0758 normalized occupancy; for ACATATGC: 0.0976 normalized occupancy.
With AAGCGTGA the figure was 0.0961 normalized occupancy; with AACGACTG, 0.0722 normalized occupancy.
With GAATGCAC the figure was 0.0772 normalized occupancy; with CGAGGTGA, 0.0813 normalized occupancy.
With GATCACCC, the binding signal was found to be 0.0786 normalized occupancy.
The same measure for ACACGCCT: 0.0971 normalized occupancy; for AGCCACGA: 0.0883 normalized occupancy; for CTCGTGCA: 0.1 normalized occupancy.
Regarding AACGAGGC, the binding signal stood at 0.0809 normalized occupancy.
With CCACACGA the figure was 0.0959 normalized occupancy; with CTCGTGAA, 0.0894 normalized occupancy; with CACGCGAC, 0.131 normalized occupancy.
Turning to CAGTCAGG, the binding signal stood at 0.0732 normalized occupancy.
As for TAAAGGAA, the binding signal was found to be 0.0741 normalized occupancy.
Turning to GCACGCGA, the binding signal came to 0.109 normalized occupancy.
The same measure for CACGGGGC: 0.0863 normalized occupancy.
The same measure for CGCATGTC: 0.105 normalized occupancy; for GATGCTCC: 0.0753 normalized occupancy; for AACATGAC: 0.0831 normalized occupancy.
Take ACGTCGTC: the binding signal turned out to be 0.0822 normalized occupancy.
With AGCGCATA the figure was 0.0757 normalized occupancy.
For the sequence AGGTGATG, the binding signal was found to be 0.0834 normalized occupancy.
For AAGGCATG, the binding signal was determined as 0.0988 normalized occupancy.
The same measure for CTCCATGC: 0.0969 normalized occupancy.
The same measure for CACTTCAG: 0.0728 normalized occupancy; for ACATGGAG: 0.0868 normalized occupancy.
For AAGTGTGC, the binding signal came to 0.0869 normalized occupancy.
With ACCGTGCC the figure was 0.0756 normalized occupancy; with GCATGGCA, 0.102 normalized occupancy.
The same measure for GATGCAAA: 0.0761 normalized occupancy.
With ATGTGGAA the figure was 0.0936 normalized occupancy; with GGTCTTGA, 0.0779 normalized occupancy; with TCAGACGA, 0.0739 normalized occupancy.
Take CACGCATG: the binding signal came to 0.121 normalized occupancy.
With CATGCCAC the figure was 0.0989 normalized occupancy; with TAGTTTGA, 0.0723 normalized occupancy.
The same measure for AGCATGTA: 0.106 normalized occupancy.
The same measure for ATAGTGAA: 0.0751 normalized occupancy; for GAGACCCA: 0.0745 normalized occupancy; for AGCACGTA: 0.0853 normalized occupancy.
Regarding ACACGATC, the binding signal was determined as 0.0822 normalized occupancy.
Turning to ATTGGCGC, the binding signal came to 0.0745 normalized occupancy.
As for ACCGTACA, the binding signal stood at 0.0768 normalized occupancy.
The same measure for ATGCATCG: 0.0835 normalized occupancy; for GCTTCTTA: 0.0746 normalized occupancy; for CTCAACCC: 0.072 normalized occupancy.
With CCATGTGA the figure was 0.154 normalized occupancy; with CACGCTCG, 0.0939 normalized occupancy; with GTGAGGGA, 0.0752 normalized occupancy.
With CGTGTGGC the figure was 0.0953 normalized occupancy; with CATGCCGG, 0.0917 normalized occupancy; with AACATTTA, 0.0795 normalized occupancy.
Regarding GCAAGCCA, the binding signal stood at 0.0722 normalized occupancy.
With CGGCATCA the figure was 0.0791 normalized occupancy; with ATGCACGC, 0.111 normalized occupancy; with GCGTTCAC, 0.0758 normalized occupancy.
As to CCATGCAG, the binding signal worked out at 0.0965 normalized occupancy.
With ACATGCAC the figure was 0.0954 normalized occupancy; with ACGTGCAG, 0.101 normalized occupancy; with CCACCTGC, 0.0984 normalized occupancy.
The same measure for CCGTTCTC: 0.0814 normalized occupancy.
With GACATTTA, the binding signal amounted to 0.0853 normalized occupancy.
With ATCGCGTA the figure was 0.0764 normalized occupancy; with CTGTGCAC, 0.0869 normalized occupancy; with GGTTCTAC, 0.0735 normalized occupancy.
For CTTGTGCC, the binding signal turned out to be 0.0778 normalized occupancy.
With CTCATGTC the figure was 0.0928 normalized occupancy.
The same measure for AATATGTA: 0.0801 normalized occupancy.
The same measure for ATGCGCAG: 0.0789 normalized occupancy; for CCATGTAG: 0.0836 normalized occupancy.
For CCAGAATC, the binding signal was determined as 0.0733 normalized occupancy.
The same measure for ATCCAGAG: 0.0719 normalized occupancy; for GTGGACGA: 0.0753 normalized occupancy; for ACGTGAGT: 0.0893 normalized occupancy.
With ACATGCAA the figure was 0.0826 normalized occupancy; with ATTTACGC, 0.0786 normalized occupancy; with GATATAAA, 0.0756 normalized occupancy.
The same measure for CAATGCGC: 0.0788 normalized occupancy; for CCTCAACC: 0.0752 normalized occupancy.
In the case of CATCACGA, the binding signal stood at 0.0811 normalized occupancy.
With ATGTCACA the figure was 0.0852 normalized occupancy; with CACGTTGC, 0.131 normalized occupancy; with GCGTGTAA, 0.0923 normalized occupancy.
In the case of CCGTACGC, the binding signal stood at 0.072 normalized occupancy.
Turning to TCTCACAA, the binding signal amounted to 0.0786 normalized occupancy.
With CGGACGCA the figure was 0.0735 normalized occupancy.
The same measure for TGTGCACA: 0.0902 normalized occupancy; for AATGTGGC: 0.0898 normalized occupancy; for AACGTTTA: 0.0757 normalized occupancy.
Consider GCATGGAC, for which the binding signal came out at 0.0979 normalized occupancy.
With ATGTGCGA the figure was 0.0863 normalized occupancy.
The same measure for AACGCATG: 0.121 normalized occupancy; for AACATCCA: 0.0849 normalized occupancy.
Regarding ATGAACAA, the binding signal is 0.0807 normalized occupancy.
With AAACCCAA the figure was 0.0746 normalized occupancy; with TAAGTACA, 0.0831 normalized occupancy; with GAGAGCAC, 0.0743 normalized occupancy.
For ATAGCATC, the binding signal was 0.0799 normalized occupancy.
As to CACACATA, the binding signal came out at 0.0896 normalized occupancy.
The same measure for CCCTGCGG: 0.0745 normalized occupancy.
The same measure for ACACGTAG: 0.0822 normalized occupancy.
In the case of GATGTGAC, the binding signal came to 0.0817 normalized occupancy.
The same measure for ACCACGCG: 0.187 normalized occupancy; for AGCGTGTC: 0.0932 normalized occupancy.
With CGCATCAG the figure was 0.0761 normalized occupancy.
The same measure for CAGAGACC: 0.0727 normalized occupancy.
Turning to CCGGTGAG, the binding signal is 0.0746 normalized occupancy.
The same measure for GATGTTGC: 0.0781 normalized occupancy.
The same measure for CTTCGTGC: 0.0757 normalized occupancy; for ACCACGCC: 0.102 normalized occupancy; for AAGCGTAT: 0.0722 normalized occupancy.
The same measure for AGTCACGC: 0.0989 normalized occupancy; for ACCATGTC: 0.0794 normalized occupancy.
With ATGACGCG, the binding signal turned out to be 0.0781 normalized occupancy.
ACGTACAG: the binding signal came to 0.0776 normalized occupancy.
With AACTCATC the figure was 0.0815 normalized occupancy; with AATGTGAA, 0.0782 normalized occupancy; with AACACGAT, 0.0845 normalized occupancy.
On to AGGCAGTA, for which the binding signal was found to be 0.0728 normalized occupancy.
The same measure for AACAGGAT: 0.0759 normalized occupancy; for CACGAGCG: 0.082 normalized occupancy; for ATACCTGC: 0.0811 normalized occupancy.
With ATCATGAC the figure was 0.0868 normalized occupancy; with GCGTGGCC, 0.0977 normalized occupancy.
Turning to TATGTGCA, the binding signal is 0.084 normalized occupancy.
For CGAGCGCA, the binding signal came out at 0.0729 normalized occupancy.
With CATGTATA the figure was 0.089 normalized occupancy; with ACACCTGA, 0.0871 normalized occupancy.
The same measure for AAAACATA: 0.0798 normalized occupancy.
The same measure for AGGGTTGC: 0.0731 normalized occupancy; for CTGCGTGA: 0.0818 normalized occupancy; for CAAACGTC: 0.0739 normalized occupancy.
Take ACTCGTCA: the binding signal came to 0.0793 normalized occupancy.
With GCGAACTA the figure was 0.0739 normalized occupancy.
With GACGTGTA the figure was 0.0816 normalized occupancy; with AACGTCCA, 0.0778 normalized occupancy.
The same measure for ACGCCTCC: 0.0771 normalized occupancy.
On to TCACGCGA, for which the binding signal turned out to be 0.11 normalized occupancy.
With GTTTGGAA the figure was 0.0754 normalized occupancy; with CTAGCTAC, 0.0765 normalized occupancy.
In the case of CGTGCGTC, the binding signal was found to be 0.0896 normalized occupancy.
With ACAGGCAT the figure was 0.0804 normalized occupancy.
With GCCATGCC the figure was 0.0963 normalized occupancy.
With CAGTGATG the figure was 0.0746 normalized occupancy; with AATTACGG, 0.0744 normalized occupancy; with AAGTGATG, 0.0756 normalized occupancy.
As to AGGGGTCG, the binding signal amounted to 0.0779 normalized occupancy.
The same measure for CTCATGGC: 0.0965 normalized occupancy; for CCCCACGC: 0.0979 normalized occupancy; for CATTTTAC: 0.0853 normalized occupancy.
The same measure for GATGTTAC: 0.0818 normalized occupancy; for CCTCGTTC: 0.0806 normalized occupancy; for CCGTGTAA: 0.0797 normalized occupancy.
For ACAGAAGA, the binding signal turned out to be 0.0734 normalized occupancy.
The same measure for CTATTTTC: 0.0775 normalized occupancy; for AACACGCA: 0.0915 normalized occupancy.
With CGTCGAAC the figure was 0.0719 normalized occupancy; with CAACGTCA, 0.0743 normalized occupancy.
The same measure for ATGTTGTG: 0.0817 normalized occupancy.

The record behind these values is article PMC4242493, “Sequence specificity incompletely defines the genome-wide occupancy of Myc”.
